The nature of experiment [1]: qHTS RealTime-Glo MT Cell Viability Assay in HEK293 cells - 0 hour (AID 1224880). Note: top concentration of the series differs between compounds; nearly all actives have a fitted effect of over 45% in size. Put shortly: (§1)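 Tox21 screen in HEK293 using RealTime-Glo MT chemistry, with cells and reagent co-dispensed. Luminescence proportional to viable cell number was captured at intervals during 40 h compound exposure at 37 C.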
(qHTS replaces the single test concentration by a dilution series.)

Experiment [2] is described as follows: A CellTox Green Cytotoxicity Assay to monitor cytotoxicity in HEK293 cells - 32 hour (AID 1224881). Note: nearly all actives have a fitted effect of over 40% in size. Note: potency is the fitted concentration of half-maximal effect. The procedure, abridged: (§2)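 Seeding of HEK293 cells together with cytotoxicity dye preceded a 5 h incubation at 37 C/5% CO2. Test compounds in DMSO were then added and fluorescence monitored across 40 h.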
Experiment [3] in a line: A CellTox Green Cytotoxicity Assay to monitor cytotoxicity in HepG2 cells - 0 hour (AID 1224882). Note: nearly all actives have a fitted effect of over 35% in size. Put shortly: (§3)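 Nonlytic assay: viable cells exclude the dye, so fluorescence scales with cell death. HepG2 at 600 cells/well, compounds added after 5 h, signal read across 40 h.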
Experiment [4] is described as follows: A CellTox Green Cytotoxicity Assay to monitor cytotoxicity in HEK293 cells - 8 hour (AID 1224884). Note: nearly all actives have a fitted effect of over 35% in size. The procedure, abridged: as §2
Experiment [5] in a line: qHTS RealTime-Glo MT Cell Viability Assay in HEK293 cells - 8 hour (AID 1224887). Note: nearly all actives have a fitted effect of over 50% in size. Note: potency is the fitted concentration of half-maximal effect. The procedure, abridged:
as §1

Experiment [6] is described as follows: A CellTox Green Cytotoxicity Assay to monitor cytotoxicity in HEK293 cells - 16 hour (AID 1224888). Note: nearly all actives have a fitted effect of over 35% in size. Put shortly: as §2
The nature of experiment [7]: qHTS RealTime-Glo MT Cell Viability Assay in HepG2 cells - 0 hour (AID 1224889). Note: nearly all actives have a fitted effect of over 50% in size. The procedure, abridged: (§4)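 HepG2 cells (600/well) were dispensed with RealTime-Glo reagents, incubated 5 h at 37 °C, then treated with compounds in DMSO for up to 40 h. Nonlytic NanoLuc luminescence reflecting viable cells was read at each stated time point.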
Experiment [8] is described as follows: A CellTox Green Cytotoxicity Assay to monitor cytotoxicity in HepG2 cells - 8 hour (AID 1224890). Note: nearly all actives have a fitted effect of over 45% in size. The procedure, abridged:
as §3

Experiment [9] in a line: qHTS assay to identify small molecule antagonists of the estrogen receptor alpha (ER-alpha) signaling pathway using the BG1 cell line in the presence of 0.1 nM 17-beta-estradiol - cell viability counter screen (AID 1259241). Note: nearly all actives have a fitted effect of over 40% in size. Note: potency is the fitted concentration of half-maximal effect. Put shortly: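 Estradiol-stimulated (0.1 nM) VM7Luc4E2 cells exposed to compounds 22 hr; viability measured by fluorescence of cleaved CellTiter-Fluor substrate after 30 min.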

A short description of experiment [10]: qHTS assay to identify small molecule antagonists of the androgen receptor (AR) signaling pathway using the MDA cell line in the presence of 0.5 nM R1881 - cell viability counter screen (AID 1259242). Note: nearly all actives have a fitted effect of over 45% in size. The procedure, abridged: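 R1881 at 0.5 nM final stimulated MDA-kb2 cells during 16 hr compound treatment at 37C. Cytotoxicity read: CellTiter-Fluor fluorescence after 30 min.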

Experiment [11] concerns the target Androgen receptor (Homo sapiens) (UniProt P10275). The experiment can be described thus: qHTS assay to identify small molecule antagonists of the androgen receptor (AR) signaling pathway using the MDA cell line in the presence of 0.5 nM R1881 (AID 1259243). Note: nearly all actives have a fitted effect of over 50% in size. Put shortly:
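We exposed MDA-kb2 cells to compounds under 0.5 nM R1881 stimulation for 16 hr at 37C and quantified MMTV-driven luciferase by luminescence.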

Experiment [12] can be described thus: qHTS assay to identify small molecule phospholipidosis (PLD) inducers (AID 1259344; active = well fitted curve in the direction sought with a large enough effect; an effect the other way counts as inactive or inconclusive). Put shortly: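 HepG2 cells on collagen I, attached 4 h at 37 C, were co-treated with compound and LipidTOX Red dye for 24 h at 37 C, then fixed with paraformaldehyde plus Hoechst 33342 and imaged by high-content microscopy for phospholipid accumulation.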
Experiment [13] can be described thus: qHTS assay to identify small molecule HDAC inhibitors - cell viability counter screen (AID 1259365). Note: series mostly up to about 92 µM; nearly all actives have a fitted effect of over 50% in size. Put shortly:
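After overnight seeding at 1,500 cells per well, wild-type HCT-116 cultures took up compounds in DMSO for 2hr at 37 C. Viable cell content came from luminescence with CellTiter-Glo.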

Experiment [14] is described as follows: A CellTox Green Cytotoxicity Assay to monitor cytotoxicity in HepG2 cells - 32 hour (AID 1224883). Note: nearly all actives have a fitted effect of over 50% in size. Note: potency is the fitted concentration of half-maximal effect. The procedure, abridged: as §3
Experiment [15] is described as follows: qHTS RealTime-Glo MT Cell Viability Assay in HEK293 cells - 24 hour (AID 1224886). Note: nearly all actives have a fitted effect of over 50% in size. Note: potency is the fitted concentration of half-maximal effect. The procedure, abridged:
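HEK293 cells seeded with NanoLuc/prosubstrate reagent, rested 5 h at 37 C, then dosed and kept at 37 C up to 40 h. Nonlytic real-time luminescence from viable cells read at 0, 8, 16, 24, 32 and 40 h.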

The nature of experiment [16]: qHTS assay to identify small molecule HDAC inhibitors (AID 1259364).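 Note: wild-type HCT-116 cells with endogenous class I/II HDAC activity; top concentration of the series differs between compounds; nearly all actives have a fitted effect of over 45% in size.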 Put shortly: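 Relative class I and II HDAC activity is taken from the luminogenic signal in HCT-116 cells, with compound exposure 2 hr and reagent development 30 min at room temperature.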
Experiment [17] can be described thus: qHTS assay to identify small molecule agonists of the sonic hedgehog signaling (Shh) pathway - cell viability counter screen (AID 1259366). Note: nearly all actives have a fitted effect of over 50% in size. Note: potency is the fitted concentration of half-maximal effect. Put shortly:
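Same-well cytotoxicity read. Gli1-Luc reporter 3T3 cells; compounds 24hr, 37C/5% CO2; CellTiter-Fluor fluorescence.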

Experiment [18] can be described thus: qHTS assay to identify small molecule antagonists of the sonic hedgehog signaling (Shh) pathway - cell viability counter screen (AID 1259367). Note: nearly all actives have a fitted effect of over 55% in size. Put shortly: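 NIH/3T3-derived Gli1-Luc reporter cells (2,000 per well) rested 4 hr at 37 C, then received DMSO compounds plus conditioned medium. After 23 hr of treatment, CellTiter-Fluor was added for 1 hr at 37C and fluorescence read.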

A short description of experiment [19]: qHTS RealTime-Glo MT Cell Viability Assay in HepG2 cells - 16 hour (AID 1224885). Note: nearly all actives have a fitted effect of over 50% in size. Put shortly: as §4
The target in experiment [20] is Estrogen receptor (Homo sapiens) (UniProt P03372). The experiment can be described thus: qHTS assay to identify small molecule antagonists of the estrogen receptor alpha (ER-alpha) signaling pathway using the BG1 cell line in the presence of 0.1 nM 17-beta-estradiol (AID 1259244). Note: nearly all actives have a fitted effect of over 50% in size. The procedure, abridged:
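VM7Luc4E2; 4xERE-luciferase; 0.1 nM E2 final; 22 h co-incubation, 37C; ONE-Glo luminescence after 30 min at room temperature.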

Potency data for 9 compounds are collected here from PubChem BioAssay (Tox21).

Inconclusive results are not listed. Some structures have more than one record in an assay (separate samples or runs), and their calls can disagree. The source made the active and inactive calls. Unless noted, calls come from the whole dose curve; as a rule, active = well fitted curve in the direction sought with a large enough effect in the repeat runs; inconclusive = weak or mixed curves; inactive = no such curve, though single readings can be large; an effect the other way counts as inactive or inconclusive.

Sequence of Estrogen receptor (Homo sapiens) (P03372 whole entry, looked up): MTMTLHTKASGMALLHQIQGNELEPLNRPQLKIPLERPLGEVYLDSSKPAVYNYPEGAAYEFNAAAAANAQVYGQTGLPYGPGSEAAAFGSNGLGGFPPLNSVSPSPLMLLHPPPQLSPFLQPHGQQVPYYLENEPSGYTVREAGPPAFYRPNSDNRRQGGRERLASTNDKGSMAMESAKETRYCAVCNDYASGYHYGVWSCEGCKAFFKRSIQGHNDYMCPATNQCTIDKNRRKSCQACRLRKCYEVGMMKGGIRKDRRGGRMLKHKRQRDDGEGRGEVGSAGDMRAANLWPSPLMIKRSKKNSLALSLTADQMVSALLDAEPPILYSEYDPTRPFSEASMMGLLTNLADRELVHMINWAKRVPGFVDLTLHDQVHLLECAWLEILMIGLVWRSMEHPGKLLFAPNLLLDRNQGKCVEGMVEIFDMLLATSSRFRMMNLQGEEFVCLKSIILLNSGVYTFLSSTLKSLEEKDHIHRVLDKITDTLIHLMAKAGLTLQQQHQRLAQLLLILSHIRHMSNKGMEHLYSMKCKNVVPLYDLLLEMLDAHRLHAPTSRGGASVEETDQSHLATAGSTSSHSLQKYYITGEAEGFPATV
Sequence of Androgen receptor (Homo sapiens) (P10275 whole entry, looked up): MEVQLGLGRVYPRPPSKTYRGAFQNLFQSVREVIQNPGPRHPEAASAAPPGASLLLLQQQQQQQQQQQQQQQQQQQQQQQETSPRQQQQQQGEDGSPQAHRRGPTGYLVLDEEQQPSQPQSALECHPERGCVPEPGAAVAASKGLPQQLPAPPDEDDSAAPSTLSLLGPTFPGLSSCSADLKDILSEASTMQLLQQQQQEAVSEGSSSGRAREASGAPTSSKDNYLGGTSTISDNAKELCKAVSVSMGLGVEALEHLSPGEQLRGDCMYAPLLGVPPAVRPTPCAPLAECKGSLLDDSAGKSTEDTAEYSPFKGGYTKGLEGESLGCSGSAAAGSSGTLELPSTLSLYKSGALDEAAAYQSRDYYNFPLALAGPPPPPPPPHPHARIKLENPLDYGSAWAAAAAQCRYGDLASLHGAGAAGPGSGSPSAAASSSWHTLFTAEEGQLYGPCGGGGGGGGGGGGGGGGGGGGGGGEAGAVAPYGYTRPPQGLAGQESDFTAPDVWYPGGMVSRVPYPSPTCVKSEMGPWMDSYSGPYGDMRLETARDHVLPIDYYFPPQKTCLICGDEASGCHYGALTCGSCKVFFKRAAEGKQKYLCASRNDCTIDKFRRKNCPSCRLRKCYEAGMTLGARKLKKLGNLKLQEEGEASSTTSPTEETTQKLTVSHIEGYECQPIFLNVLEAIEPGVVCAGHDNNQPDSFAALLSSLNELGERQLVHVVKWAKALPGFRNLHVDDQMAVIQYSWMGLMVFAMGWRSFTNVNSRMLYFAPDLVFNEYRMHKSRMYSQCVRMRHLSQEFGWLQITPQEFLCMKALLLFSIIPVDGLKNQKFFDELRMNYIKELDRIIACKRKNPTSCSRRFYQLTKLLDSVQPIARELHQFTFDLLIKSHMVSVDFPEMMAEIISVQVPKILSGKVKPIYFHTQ

On to `Nc1cccc2c(N)cccc12`, for which the Potency result in [1], in [2], in experiment [3], in experiment [4], in experiment [5] and in experiment [6] was “inactive” in each case. Besides, the Potency result in [7], in [8], in experiment [10], in [11], in [12] and in experiment [13] was “inactive” in each case. In addition, in experiment [9], the Potency is 27.3 µM (active).

As for `CC(C)(C)S`, the Potency entry in experiment [1], in experiment [2], in experiment [3], in experiment [14], in [15] and in experiment [5] was “inactive” in each case. Moreover, the Potency result in [6], in experiment [7], in experiment [8], in [9], in [10] and in [16] was “inactive” in each case. Further, the Potency entry in experiment [13], in experiment [17] and in experiment [18] was “inactive” each time.

On to `CCCCCCCC(=O)Oc1c(Br)cc(C#N)cc1Br`, for which the Potency result in [1], in experiment [3], in experiment [14], in experiment [4], in experiment [19] and in experiment [6] was “inactive” each time. The Potency entry in experiment [7], in experiment [8], in experiment [9], in experiment [10], in [13] and in [17] was “inactive” each time. In experiment [18], the Potency result was “inactive”. In addition, the Potency in experiment [15] is 38.8 µM (active).

In the case of `CC(C)COC(=O)c1ccc(O)cc1`, the Potency entry in [1], in [3], in [4], in experiment [19], in [7] and in experiment [8] was “inactive” in each case. The Potency entry in experiment [9], in experiment [10], in experiment [13], in [17] and in experiment [18] was “inactive” throughout.

For `Nc1c(Cl)cc(Cl)cc1[N+](=O)[O-]`, the Potency entry in [1], in experiment [2], in [3], in [4], in experiment [19] and in [15] was “inactive” in each case. Further, the Potency result in experiment [5], in [6], in experiment [7], in [8], in experiment [9] and in experiment [10] was “inactive” each time. In addition, the Potency entry in experiment [20], in experiment [16] and in experiment [17] was “inactive” throughout.

With `CCCCC(CC)COS(=O)(=O)O` (stereo not given), the Potency result in experiment [1], in [3], in experiment [14], in experiment [4], in [19] and in experiment [15] was “inactive” each time. The Potency result in experiment [5], in [7], in [8], in [9], in experiment [10] and in experiment [12] was “inactive” in each case. In addition, the Potency entry in experiment [17] and in experiment [18] was “inactive” each time.

Consider `CC(C)C(=O)OCCOc1ccccc1`, for which the Potency entry in [2], in experiment [3], in experiment [14], in [4], in experiment [19] and in experiment [15] was “inactive” throughout. Further, the Potency entry in experiment [5], in experiment [6], in experiment [7], in [8], in [9] and in experiment [10] was “inactive” each time. In addition, the Potency entry in [20], in experiment [16], in [13], in [17] and in experiment [18] was “inactive” in each case.

As for `COc1ccc2nc(S(=O)Cc3ncc(C)c(OC)c3C)[nH]c2c1` (stereo not given), the Potency entry in experiment [2], in experiment [3], in experiment [14], in [4], in experiment [19] and in experiment [6] was “inactive” throughout. Also, the Potency result in experiment [7], in experiment [8], in [9], in [10], in experiment [20] and in experiment [13] was “inactive” each time. In experiment [17], the Potency result is “inactive”. For the same compound, the Potency in [15] is 21.6 µM (active) and inactive; in experiment [5] it was 24.3 µM (active) and inactive.

For `O=[N+]([O-])C1(Br)COCOC1`, the Potency result in experiment [1], in experiment [3], in [7], in experiment [9], in experiment [20] and in experiment [16] was “inactive” in each case. The Potency was 54.9 µM (active) in experiment [2]; 49 µM (active) in experiment [14]; 38.9 µM (active) in experiment [15]; 49 µM (active) in experiment [5]; 43.3 µM (active) in [17].
